High-throughput results (PubChem)
pAkt inh: inhibitors of Akt phosphorylation; Neuro2A IGF-stimulated pAkt S473 HTRF, 20 min; active compounds read low; activity change, % for hits at 50 µM; 360,000 compounds, 0.32% hits; AID 651550; in the data active = activity change below about -80%; note: % is set by controls: 0 for no effect and ±100 for the full control effect
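Neuro2A cells in DMEM with 0.5% FBS, overnight at 37 deg C, given compound at single 50 µM final, then IGF (6 nM final) for 20 min at 37 deg C. Lysed; phospho-Akt Ser473 by HTRF after 24 h, 665/615 ratio.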
BRCA1 expr up: BRCA1 expression activation. AID 624202. Potency, µM (doses to about 46.1 µM), for inactives: top-dose activation, actives largely listed as activators. 380,000 compounds, 1.1% hits. MCF7-BRCA1-FFLuc reporter, luminescence, 48 h; response scale: scaled: vehicle 0%, 10 µM genistein 100%; note: potency is the fitted concentration of half-maximal effect; nearly all actives have a fitted effect of over 80% in size
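MCF7 cells carrying a BRCA1-firefly luciferase reporter (2000 cells/well, phenol-red free MEM) were attached for 2 h at 37 °C, then given compounds for 48 h. Luminescence was read 15 min after luciferase reagent; activity normalized to genistein (10 microM) and DMSO.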
CCT chaperon mod: modulators of cytosolic chaperonin (CCT/TRiC) activity | purified chaperonin ATPase assay, HTRF ADP detection, 30 min | activity change, % (concentration not given with the values), hits read low | 360,000 compounds, 0.3% hits; in the data active = activity change below about -30%; note: % is set by controls: 0 for no effect and ±100 for the full control effect
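First, chaperonin was dispensed at 40 nM or 20 nM final depending on batch activity. Next, compounds were pinned at 76 uM and ATP added at 10 uM. After 30 min at 37 °C, ADP detection reagents ran 30 min at ambient temperature.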
Mm-Cpn inhibitor: M. maripaludis TRiC chaperonin inhibition. purified Mm-Cpn ATPase, ADP Transcreener TR-FRET. Potency, µM (highest dose often 76.9 µM), for inactives: at the highest dose activity, negative = inhibition, most hits filed as inhibitors. 330,000 compounds, 0.031% hits; note: potency is the fitted concentration of half-maximal effect; % is set by controls: 0 for no effect and ±100 for the full control effect; nearly all actives have a fitted effect of over 80% in size
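Purified archaeal Mm-CPN (25nM final) preincubated 10 min at 37degC with compound, then 10uM ATP for 30 min at 37degC; ADP measured by HTRF Transcreener TR-FRET; buffer 30 mM TRIS pH 7.4, 100mM KCl, 5mM MgCl2, 1mM DTT.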
A-T KAP1 phos: candidate therapy for ataxia-telangiectasia. F2112 A-T fibroblasts, KAP-1 phosphorylation AlphaLISA; neocarzinostatin DNA damage 30 min before lysis. Potency, µM (highest dose often 57.5 µM), without a hit: at the highest dose activation, usual class: activators. 320,000 compounds, 0.19% hits. AID 485349; note: potency is the fitted concentration of half-maximal effect; % of control where 0% means no effect; nearly all actives have a fitted effect of over 45% in size
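ATM-like activity read as KAP-1 phosphorylation via AlphaLISA donor/acceptor antibody pairs after lysis and 6 hr at 25C. Cells were ATM-null patient fibroblasts (F2112, hTERT), dosed 60 min, then exposed to the DSB inducer NCS for 30 min.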
* = called active by the depositor. Most compounds without a hit are left out; they make up all but 1.8% or so of the library. Unless noted, calls come from the whole dose curve; as a rule, active = well fitted curve in the direction sought with a large enough effect; inconclusive = small, poorly fitted or top-dose-only effect, or another doubt; inactive = no such curve, though single readings can be large; an effect the other way counts as inactive or inconclusive.

Cc1ccc(CSC2=NS(=O)(=O)c3ccccc32)cc1 was read as BRCA1 expr up -19%.
COC(=O)c1c(-c2ccccc2OC)sc2ccccc12 was read as pAkt inh inactive, BRCA1 expr up -40%, CCT chaperon mod 2, Mm-Cpn inhibitor 35µM* and A-T KAP1 phos 20%.
`CC(OC(=O)CCC(=O)c1ccc(Cl)s1)C(=O)NC1(C#N)CCCCC1` (stereo not given) gave pAkt inh inactive, BRCA1 expr up -14%, CCT chaperon mod -2, Mm-Cpn inhibitor -12% and A-T KAP1 phos 0%.
`CCCC(=O)Nc1nn(CCC)c2nc3ccccc3cc12` gave pAkt inh inactive, BRCA1 expr up -14%, CCT chaperon mod -7, Mm-Cpn inhibitor -2% and A-T KAP1 phos 28µM*.
Screening O=C(/C=C\c1ccco1)c1ccc(NC(=O)c2ccco2)cc1 returned pAkt inh inactive, BRCA1 expr up 1.8µM*, CCT chaperon mod -1, Mm-Cpn inhibitor -5% and A-T KAP1 phos -2%.
Screening Cc1ccc(NC(=O)COC(=O)c2ccccc2OCC(=O)Nc2ccc(Br)cc2)c(Br)c1 returned BRCA1 expr up 9%.
COc1cc2cncnc2cc1OCCCCC(N)=O was read as BRCA1 expr up 12%.
Screening NC(N)=Nc1nc(C2COc3ccccc3O2)cs1 (stereo not given) returned pAkt inh inactive, BRCA1 expr up inconclusive, CCT chaperon mod -4, Mm-Cpn inhibitor -2% and A-T KAP1 phos 1%.
For COc1cccc(NC(=O)CN(C)CC(=O)Nc2ccc(C)c(S(=O)(=O)N3CCOCC3)c2)c1 the results were pAkt inh inactive, BRCA1 expr up -21% and CCT chaperon mod -1.
For CCC(=O)Nc1ccccc1C(=O)OCC(=O)c1cccc2ccccc12 the results were pAkt inh -118%*, BRCA1 expr up 3%, CCT chaperon mod -4, Mm-Cpn inhibitor -4% and A-T KAP1 phos 6%.
Screening O=CC(=O)c1ccc(F)cc1 returned BRCA1 expr up 0%.
Screening Cc1cccc(N(CC(=O)NC(C)C)C(=O)c2ccc(N3CCCC3)nc2)c1 returned pAkt inh inactive, BRCA1 expr up 0%, CCT chaperon mod -35*, Mm-Cpn inhibitor 2% and A-T KAP1 phos -1%.
For CCn1c(=S)[nH]c2ccccc21 the results were pAkt inh inactive, BRCA1 expr up -1%, CCT chaperon mod -4, Mm-Cpn inhibitor -1% and A-T KAP1 phos -4%.
For CCOC(=O)c1c(C)[nH]c(C(=O)OC(C)C(=O)Nc2ccccc2OC)c1C (stereo not given) the results were pAkt inh inactive, BRCA1 expr up -40%, CCT chaperon mod -2, Mm-Cpn inhibitor -1% and A-T KAP1 phos 4%.
`c1ccc(OCc2nc(-c3cccs3)no2)cc1` gave pAkt inh inactive, BRCA1 expr up 11µM*, CCT chaperon mod 0 and Mm-Cpn inhibitor -3%.
`CCOC(=O)c1cnc(SCC(C)C)nc1N` gave pAkt inh inactive, BRCA1 expr up 7.9µM*, CCT chaperon mod -3, Mm-Cpn inhibitor 1% and A-T KAP1 phos 8%.
For CC(=O)Nc1cccc(NC(=O)CSc2nc(=O)n(CCN3CCOCC3)c3c2CCCC3)c1 the results were pAkt inh inactive, BRCA1 expr up 1%, CCT chaperon mod 1, Mm-Cpn inhibitor 0% and A-T KAP1 phos 5%.
Screening Nc1[nH]c(=O)nc2nnsc12 returned BRCA1 expr up 1%.
`O=C(COC(=O)c1cc(=O)[nH]c2ccc(Br)cc12)c1ccccc1` gave pAkt inh inactive, BRCA1 expr up -8%, CCT chaperon mod -33*, Mm-Cpn inhibitor -4% and A-T KAP1 phos 8%.
O=C1C2C3c4ccccc4C(c4ccccc43)C2C(=O)N1c1nc(-c2ccccc2)cs1 (stereo not given) was read as pAkt inh inactive, BRCA1 expr up 0%, CCT chaperon mod -2, Mm-Cpn inhibitor 1% and A-T KAP1 phos 1%.
